GCN5L2 inh = qHTS Assay for Inhibitors of GCN5L2; GCN5L2 HAT assay, ThioGlo1 CoA-SH fluorescence; Potency, µM (doses to about 58.9 µM), hits mostly inhibitors; hit rate 0.21% among 390,000
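qHTS, 1536-well. 20nM enzyme, pH 7.5 HEPES/EDTA/Tween-20 buffer; 15 min compound preinc., RT. Start: 75uM H3(1-25), 70uM AcCoA, 50uM ThioGlo1. Read Ex340/Em540 at t=0 (autofluorescence flag) and t=20 min.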
TR SRC2 fluor cs = Total Fluorescence Counterscreen for Inhibitors of the Interaction of Thyroid Hormone Receptor and Steroid Receptor Coregulator 2. TRb/SRC2 Texas Red total fluorescence interference. Potency, µM (series often up to 106 µM). hit rate 0.29% among 280,000; active means well fitted curve in either direction with a large enough effect; inconclusive means small, poorly fitted or top-dose-only effect
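Flags fluorescent or light-absorbing compounds by total fluorescence, S + 2P, at 555 nm excitation and 632 nm emission. Mixture: 20 nM Texas Red SRC2 peptide, 0.6 uM human TRb LBD, 1 uM T3, 5% DMSO; compound exposure 5 h at ambient temperature.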
GoLoco inh red = qHTS Assay for Inhibitors of RGS12 GoLoco Motif Activity (Red Fluorophore) | Gai1:RGS12 GoLoco peptide FP, rhodamine, 10 min | Potency, µM (titrated, usually from 61.6 µM), usual class: inhibitors | hit rate 0.44% among 230,000 | AID 880, 2007; active means well fitted inhibition curve with a large enough effect, not every such curve was filed as active; inactive means no such curve, though single readings can be large or run the other way; further: nearly all actives have a fitted effect of over 30% in size
TRb SRC2 PPI = qHTS for Inhibitors of the Interaction of Thyroid Hormone Receptor and Steroid Receptor Coregulator 2; AID 1469, 2008; Potency, µM (highest dose often 106 µM), usual class: inhibitors; Thyroid hormone receptor beta (Homo sapiens), P10828; hit rate 0.065% among 280,000; TRbeta-SRC2 peptide binding, fluorescence polarization; receptor liganded with 1 µM T3; further: nearly all actives have a fitted effect of over 50% in size
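Each compound concentration gave % activity, normalized to unbound and bound Texas Red SRC2 controls, from polarization read after 5 hr ambient incubation with T3-loaded human TRb LBD.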
VDR inh = Inhibitors of the vitamin D receptor (VDR): qHTS; Vitamin D3 receptor (Homo sapiens), P11473; VDR-SRC2-3 peptide fluorescence polarization, 2 h; Potency, µM, hits mostly inhibitors; hit rate 0.93% among 400,000; AID 504847, 2011
Target sequence (P11473 whole entry, looked up): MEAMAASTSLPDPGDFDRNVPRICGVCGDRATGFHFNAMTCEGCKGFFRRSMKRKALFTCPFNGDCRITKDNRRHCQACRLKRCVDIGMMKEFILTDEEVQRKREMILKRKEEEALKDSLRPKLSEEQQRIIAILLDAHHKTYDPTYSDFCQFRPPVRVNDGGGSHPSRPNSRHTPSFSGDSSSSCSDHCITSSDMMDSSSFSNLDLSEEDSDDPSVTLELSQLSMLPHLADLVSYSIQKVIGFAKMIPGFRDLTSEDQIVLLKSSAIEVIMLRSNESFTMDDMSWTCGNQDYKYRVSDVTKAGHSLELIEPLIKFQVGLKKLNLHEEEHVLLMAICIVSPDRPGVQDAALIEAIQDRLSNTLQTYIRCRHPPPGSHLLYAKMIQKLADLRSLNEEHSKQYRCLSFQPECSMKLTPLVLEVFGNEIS
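The screen uses fluorescence polarization to detect compounds that interfere with recruitment of the SRC2-3 coactivator peptide to VDR; plates are read after 2 h at room temperature.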
VDR confirm = qHTS for Inhibitors of the vitamin D receptor (VDR): Hit Validation in Primary Screen. shares compounds with VDR inh. VDR-coactivator inhibition assay, qHTS confirmation. Potency, µM, usual class: inhibitors. hit rate 89% among 840. AID 602199, 2012
VDR FP = qHTS for Inhibitors of the vitamin D receptor (VDR): Hit Validation using a Fluorescein Assay; Potency, µM (highest dose often 57.1 µM), usual class: inhibitors; VDR-coactivator binding, fluorescein fluorescence polarization; AID 602200, 2012; hit rate 48% among 840; shares compounds with VDR inh
VDR bla reporter = qHTS for Inhibitors of the vitamin D receptor (VDR): Hit Validation using a Beta-Lactamase Assay | VDR beta-lactamase reporter cells, FRET ratio; cells co-treated with VDR agonist LG190178 | shares compounds with VDR inh | hit rate 23% among 840 | Potency, µM (series often up to 46.1 µM), actives largely listed as inhibitors | AID 602202, 2012
VDR viability = qHTS for Inhibitors of the vitamin D receptor (VDR): Hit Validation using a Cytotoxicity Assay; AID 602204, 2012; shares compounds with VDR inh; Potency, µM (top dose mostly 48.3 µM), actives largely listed as cytotoxic; hit rate 18% among 840; cytotoxicity counter-screen, cell viability, qHTS; further: nearly all actives have a fitted effect of over 75% in size
Hits are given with their value; - = inactive; ? = inconclusive; . = no result shown; [ ] = another dose, or the depositor's remark. Shown are actives, neighbours in structure and some others; about 1.2% of the full set was active somewhere. Unless noted, the call rests on the fitted dose curve; in most records, active means well fitted curve in the direction sought with a large enough effect; inconclusive means small, poorly fitted or top-dose-only effect, or another doubt; inactive means no such curve, though single readings can be large; an effect the other way counts as inactive or inconclusive.

SMILES | GCN5L2 inh | TR SRC2 fluor cs | GoLoco inh red | TRb SRC2 PPI | VDR inh | VDR confirm | VDR FP | VDR bla reporter | VDR viability
CCCCn1c(O)c(C(CC)=NCc2ccc3c(c2)OCO3)c(=O)[nH]c1=O | - | - | - | - | - | . | . | . | .
CC(=O)OC1=CC2=CC[C@H]3[C@H]4CCC(=O)[C@@]4(C)CC(=O)[C@]3(S)[C@]2(C)CC1 | . | . | -[14.2 µM] | . | . | . | . | . | .
COc1ccc(/C=C/C(=O)c2c(O)n(CCC3=CCCCC3)c(=O)[nH]c2=O)cc1 | - | - | - | - | ? | . | . | . | .
O=[As](O)(O)c1ccc(Cc2ccc([As](=O)(O)O)cc2)cc1 | . | . | -[14.2 µM] | . | . | . | . | . | .
CCCCn1c(O)c(C(=O)/C=C/c2ccc3c(c2)OCO3)c(=O)[nH]c1=O | - | - | - | - | ? | 10.6 | ? | ? | -
[Cl][Pd][Cl].[S-]C1=C2N=CN[C-]2[NH+]=C[N-]1.[S-]c1ncnc2[nH]cnc12 | . | . | -[14.2 µM] | . | . | . | . | . | .
Cc1ccccc1N1C(=O)NC(=O)/C(=C\c2cnn(-c3ccccc3)c2)C1=O | - | - | - | - | 50.1µM | 10.6 | ? | - | -
O=C1NC(=O)C(=Cc2ccc(Sc3ccccc3)o2)C(=O)N1 | - | - | - | - | 39.8µM | 10.6 | ? | ? | ?
O=C1NC(=O)C(=Cc2cc(Cl)ccc2OCc2ccc(C(=O)O)cc2)C(=O)N1 | - | - | - | - | 50.1µM | ? | ? | - | -
O=C1NC(=O)C(=Cc2ccc(-c3ccc(S(=O)(=O)N4CCOCC4)cc3)o2)C(=O)N1 | - | . | . | . | 22.4µM | 18.9 | ? | - | -
COc1cccc(C2CC3C(=O)C=CC2N3Cc2ccccc2)c1 (stereo not given) | - | - | - | - | ? | 17.8 | ? | 20.6µM | -
COc1cc2cc(c1Cl)N(C)C(=O)C[C@H](OC(=O)C(C)C)[C@]1(C)O[C@@H]1[C@@H](C)[C@H]1C[C@](O)(NC(=O)O1)[C@@H](OC)/C=C\C=C(\C)C2 | . | . | -[14.2 µM] | . | . | . | . | . | .
CN1C(=O)/C(=C/c2ccc(Cl)s2)C(=O)NC1=S | - | . | . | . | 20µM | 6.7 | ? | ? | -
ClC1=C(Cl)[C@]2(Cl)[C@@H]3[C@@H]4C[C@@H]([C@H]5O[C@@H]45)[C@@H]3[C@@]1(Cl)C2(Cl)Cl | . | - | . | - | . | . | . | . | .
COc1cccc(-c2nn(Cc3ccccc3)cc2C(=O)O)c1 | - | . | . | . | - | . | . | . | .
O=C(CCl)c1ccccc1 | . | - | - | - | . | . | . | . | .
CC(=O)O[C@H]1CC[C@H]2[C@@H]3CCC4=C[C@@H](C5SCCS5)[C@H](OC(C)=O)C[C@]4(C)[C@H]3CC[C@@]12C | . | . | -[14.2 µM] | . | . | . | . | . | .
COc1cc(/C=C2\C(=O)NC(=O)N(c3ccccc3)C2=O)c([N+](=O)[O-])cc1OC | - | - | - | - | 44.7µM | 26.7 | 20µM | - | -
C[C@H]1COC2=C1C(=O)C(=O)c1c2ccc2c1CCCC2(C)C | ? | - | - | ? | 11.2µM | 20 | 25.1µM | - | -
O=C(/C=C/c1ccc2c(c1)OCO2)c1c(O)n(CCC2=CCCCC2)c(=O)[nH]c1=O | - | - | - | - | ? | 5.62 | ? | 20.6µM | -

Screens deposited in PubChem BioAssay by National Center for Advancing Translational Sciences (NCATS).
